The results in this text go back to publication PMC4336329 (PLoS ONE, 2015).

The whole screen tested about 310,000 compounds, of which about 14,000 (4.5%) showed an effect of 50% or more. Effects have a minus sign here. The list comes from a sample in which strong results are over-represented; it also holds similar structures and randomly drawn compounds.
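Also: peak tail current of the secondary pulse compared with the same well before compound.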

Chain of human ether-à-go-go-related gene (hERG) potassium channel (Q12809 whole entry, looked up): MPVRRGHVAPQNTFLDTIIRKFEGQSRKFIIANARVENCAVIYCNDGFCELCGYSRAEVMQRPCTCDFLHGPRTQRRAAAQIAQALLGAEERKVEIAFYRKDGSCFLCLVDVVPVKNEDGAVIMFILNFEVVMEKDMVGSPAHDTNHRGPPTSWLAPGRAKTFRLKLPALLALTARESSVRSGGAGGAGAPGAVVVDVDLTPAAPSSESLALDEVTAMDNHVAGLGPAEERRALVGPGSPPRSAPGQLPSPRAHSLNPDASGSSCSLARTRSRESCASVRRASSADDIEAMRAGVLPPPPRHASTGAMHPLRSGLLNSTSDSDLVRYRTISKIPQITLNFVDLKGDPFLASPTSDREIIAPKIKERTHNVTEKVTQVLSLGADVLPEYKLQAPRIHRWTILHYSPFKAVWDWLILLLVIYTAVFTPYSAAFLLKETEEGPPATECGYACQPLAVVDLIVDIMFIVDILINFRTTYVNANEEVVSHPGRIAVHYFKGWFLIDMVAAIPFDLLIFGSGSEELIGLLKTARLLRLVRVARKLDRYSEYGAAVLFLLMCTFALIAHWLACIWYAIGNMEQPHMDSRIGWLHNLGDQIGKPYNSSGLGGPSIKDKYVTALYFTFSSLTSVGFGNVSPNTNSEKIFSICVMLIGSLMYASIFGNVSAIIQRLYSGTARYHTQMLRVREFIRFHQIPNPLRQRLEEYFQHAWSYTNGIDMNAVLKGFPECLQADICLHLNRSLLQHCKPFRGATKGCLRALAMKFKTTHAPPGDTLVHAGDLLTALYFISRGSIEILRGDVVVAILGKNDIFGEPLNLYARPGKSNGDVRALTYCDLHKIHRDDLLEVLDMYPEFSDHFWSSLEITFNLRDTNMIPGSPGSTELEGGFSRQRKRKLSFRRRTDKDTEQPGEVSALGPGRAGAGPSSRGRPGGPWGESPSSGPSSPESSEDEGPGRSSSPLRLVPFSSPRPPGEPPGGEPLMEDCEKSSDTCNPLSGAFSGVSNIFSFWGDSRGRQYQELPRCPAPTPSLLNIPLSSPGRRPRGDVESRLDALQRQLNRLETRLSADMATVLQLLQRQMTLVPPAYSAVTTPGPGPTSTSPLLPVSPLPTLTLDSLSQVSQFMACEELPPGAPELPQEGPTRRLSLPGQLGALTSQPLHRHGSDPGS

The assay addresses human ether-à-go-go-related gene (hERG) potassium channel (human, UniProt Q12809). The experiment in a line: primary screen, population patch clamp on CHO cells stably expressing hERG; higher = less effect of the substance.
As for `Cc1ccc(S(=O)(=O)N2CCN(C(=O)c3ccc(-n4cncn4)c([N+](=O)[O-])c3)CC2)cc1`, the “hERG current change (%, negative = inhibition) at 10uM” value is -52.5%.
Turning to `Cc1cccc(C(=O)N2CCC(c3nc4ccccc4s3)CC2)c1`, the “hERG current change (%, negative = inhibition) at 10uM” value stood at -33.7%.
`Cn1cc(CN2CCN(c3cnccn3)CC2)c(-c2cccc(Cl)c2)n1`: the “hERG current change (%, negative = inhibition) at 10uM” value worked out at 6.29%.
As to `Cc1ccc(NC(=O)c2ccn(C)n2)c(Br)c1`, the “hERG current change (%, negative = inhibition) at 10uM” value was 0.15%.
As to `O=c1oc2cc(O)c(Cl)cc2c2ccccc12`, the “hERG current change (%, negative = inhibition) at 10uM” value is listed as 3.98%.
Take `Cc1cc(C)n(CC(=O)NNC(=O)c2cccc(C(F)(F)F)c2)n1`: the “hERG current change (%, negative = inhibition) at 10uM” value was 12.7%.
For `Cc1ccc(Sc2ccc(NC(=O)CCl)cc2)c(C)c1` the value was 12.5%; for `O=C(CNC(=O)c1ccc(Br)o1)NCc1ccccc1`, 6.66%.
With `Cl.O=c1cc(-c2ccccc2)[nH]n1-c1nc2ccccc2[nH]1`, the “hERG current change (%, negative = inhibition) at 10uM” value is 7.02%.
For `COc1ccc(-n2c(COc3ccc(Cl)cc3)nnc2SCc2ccc(C#N)cc2)cc1`, the “hERG current change (%, negative = inhibition) at 10uM” value was 0.977%.
For `CCOP(=O)(OCC)C(NC(=O)Nc1ccc(Cl)cc1)C(=O)N(CC)CC` (centres unmarked), the “hERG current change (%, negative = inhibition) at 10uM” value is -13.4%.
For `CCOC(=O)N1CCC(n2c(SCC(=O)Nc3ccccc3OC)nc3ccccc3c2=O)CC1` the value was -66.4%; for `O=C(Nc1nccs1)C1CCCN1/C=C/C(=O)C(F)(F)F` (centres unmarked), 13.9%.
For `OC(CNC1Cc2ccccc2C1)COc1ccc(F)cc1` (centres unmarked) the value was -49.1%.
Turning to `c1cn(CCCNc2ncnc3sc4c(c23)CCC4)cn1`, the “hERG current change (%, negative = inhibition) at 10uM” value stood at -37.5%.
Consider `COc1ccc(S(=O)(=O)CC(=O)c2cc3cccc(C)c3oc2=O)cc1`, for which the “hERG current change (%, negative = inhibition) at 10uM” value is 5.51%.
On to `Cc1cc(C)n(-c2nc(NCCCO)c3c4c(sc3n2)CCCC4)n1`, for which the “hERG current change (%, negative = inhibition) at 10uM” value is reported as -17.9%.
For `O=C(Nc1ccc(Cl)cc1Cl)c1csc(-c2cccnc2)n1`, the “hERG current change (%, negative = inhibition) at 10uM” value was determined as -1.42%.
As for `Cc1nnc(SCc2ccc(F)cc2)n1NC/C=C/c1ccccc1`, the “hERG current change (%, negative = inhibition) at 10uM” value was -18.6%.
`CN(C)C1(CNC(=O)Nc2ccc(Cl)c(Cl)c2)CCCCC1`: the “hERG current change (%, negative = inhibition) at 10uM” value was -50.1%.
For `Cc1cccc(C(=O)N2CCCC(N3CCN(c4ccc(F)cc4)CC3)C2)n1` (centres unmarked), the “hERG current change (%, negative = inhibition) at 10uM” value is on record as -48.4%.
Turning to `Nn1c(N2CCCCC2)nc2ccccc21`, the “hERG current change (%, negative = inhibition) at 10uM” value stood at 6.16%.
As for `COCCCNC(=O)c1cc(-c2cccnc2)nc2ccc(S(=O)(=O)N3CCCCCC3)cc12`, the “hERG current change (%, negative = inhibition) at 10uM” value is 30.6%.
As for `S=C(Cc1ccc(-c2ccccc2)cc1)N1CCOCC1`, the figure is -11.9%.
For `Br.CCn1c(=N)n(CC(=O)c2ccc(Br)s2)c2ccccc21`, the “hERG current change (%, negative = inhibition) at 10uM” value was -69.3%.
As to `COc1cc(/C=C/C(=O)O)cc(S(=O)(=O)Nc2ccc3cn[nH]c3c2)c1OC`, the “hERG current change (%, negative = inhibition) at 10uM” value is recorded as 9.74%.
Turning to `COc1ccc2nc(NC(=O)C3CC(=O)N(c4ccccc4)C3)sc2c1` (centres unmarked), the “hERG current change (%, negative = inhibition) at 10uM” value was -51.7%.
In the case of `COc1ccc(OC)c(N(CC(=O)Nc2ccccc2)S(=O)(=O)c2ccccc2)c1`, the “hERG current change (%, negative = inhibition) at 10uM” value is listed as 6.01%.
`CCCN1CCC(=O)N([C@H](CSc2ccccc2)CC(C)C)CC1`: the “hERG current change (%, negative = inhibition) at 10uM” value was -66.4%.
For the compound `CN(C)CCCN(C(=O)c1sc2ccccc2c1Cl)c1nc2c(F)cccc2s1.Cl`, the “hERG current change (%, negative = inhibition) at 10uM” value was -61.9%.
Regarding `COC(=O)CCCC1=CC2=CC(=O)C(C)(OC(=O)c3cccs3)C(=O)C2=CN1Cc1ccc2c(c1)OCO2` (centres unmarked), the “hERG current change (%, negative = inhibition) at 10uM” value came to -7.74%.
As for `Cc1ccc2nc(SCc3nc4c(cnn4-c4ccccc4)c(=O)[nH]3)[nH]c2c1`, the “hERG current change (%, negative = inhibition) at 10uM” value was 15.3%.
As for `Cc1cc(N2CCCC2)nc2c(C)cccc12`, the “hERG current change (%, negative = inhibition) at 10uM” value is on record as -21.6%.
For `CC(=O)Nc1ccc(NC(=O)COC(=O)c2cc([N+](=O)[O-])ccc2N2CCOCC2)cc1` the value was 0.326%.
For `COC(=O)C1=C(C)N(Cc2ccccc2)C(=NCCCCO)N[C@H]1CCc1ccccc1`, the “hERG current change (%, negative = inhibition) at 10uM” value was determined as -43.3%.
As for `CCOc1ccc(C(=O)Nc2ccccc2C(=O)O)cc1`, the figure is 8.2%; as for `COc1ccc(CN2CCN(Cc3cccc(Oc4ccccc4)c3)CC2)c(OC)c1OC.O=C(O)C(=O)O`, -58%; as for `CC(C)OC(=O)CCc1nc2ccccc2[nH]c1=O`, 10.1%.
`COc1cc(OC)cc(C(=O)NCC(=O)OCC(=O)C(C)(C)C)c1`: the “hERG current change (%, negative = inhibition) at 10uM” value is 16.6%.
Consider `O=C(NCC1CC1)c1onc(CSc2ccncc2)c1C(=O)NCC1CC1`, for which the “hERG current change (%, negative = inhibition) at 10uM” value is listed as -11.9%.
On to `Cc1cc(C)c(OCCCCNCc2ccccc2)c(Cl)c1.O=C(O)C(=O)O`, for which the “hERG current change (%, negative = inhibition) at 10uM” value is reported as -68.5%.
As for `CCCCN(CCCC)C(=O)/C=C/c1cccc([N+](=O)[O-])c1`, the figure is -68%; as for `CN1CCN(C(c2cc3cc4c(cc3[nH]c2=O)OCCO4)c2nnnn2C2CCCC2)CC1` (centres unmarked), -9.91%.
Take `COc1cc2c(cc1OC)C(c1cccs1)N(C(=O)c1ccncc1)CC2` (centres unmarked): the “hERG current change (%, negative = inhibition) at 10uM” value is -66.8%.
In the case of `O=C1OC(Nc2cc(Br)cc3cccnc23)c2ccccc21` (centres unmarked), the “hERG current change (%, negative = inhibition) at 10uM” value turned out to be -9.92%.
On to `OCCC1CN(Cc2ccon2)CCN1Cc1ccccc1` (centres unmarked), for which the “hERG current change (%, negative = inhibition) at 10uM” value stood at 9.42%.
In the case of `CCOC(=O)N1CCN(Cc2nc3cc(NC(=O)C(C)C)ccc3n2CC)CC1`, the “hERG current change (%, negative = inhibition) at 10uM” value is 14.3%.
As for `Nc1ccc(Br)c[n+]1Cc1cccc2cccnc12.[Br-]`, the figure is -51.6%; as for `CCc1ccc(NC(=S)N(CCCN2CCOCC2)Cc2ccccn2)cc1`, -56.3%.
In the case of `C=CCC1(N(C(C)=O)c2ccccc2)CCCCC1`, the “hERG current change (%, negative = inhibition) at 10uM” value came to 5.28%.
Take `CCN(Cc1ccc(O)cc1)CC1CCCN(CCc2cccc(F)c2)C1` (centres unmarked): the “hERG current change (%, negative = inhibition) at 10uM” value is listed as -71.1%.
As for `O=C(COc1ccccc1)Nc1nc2cc3c(cc2s1)OCCO3`, the figure is 7.49%.
For `Cc1cccc(NC(=O)/C(=C\c2ccco2)NC(=O)c2ccccc2)c1` the value was -22.4%.
For the compound `CN1CCC(OC(=O)c2cccc(Cl)c2)CC1.Cl`, the “hERG current change (%, negative = inhibition) at 10uM” value is -8.64%.
As to `COc1ccccc1NC(=O)CSc1nc2c(sc3ccccc32)c(=O)n1CCN(C)C.Cl`, the “hERG current change (%, negative = inhibition) at 10uM” value stood at 11.5%.
As for `COC(=O)C(Cc1ccccc1)NC(=O)c1cccc(S(=O)(=O)N(C)C)c1` (centres unmarked), the figure is 2.5%.
As for `OCCC1CN(Cc2cccc3nccnc23)CCN1Cc1ccc(F)cc1` (centres unmarked), the “hERG current change (%, negative = inhibition) at 10uM” value is -30.8%.
For `O=C(NCC(=O)N1CCOCC1)OCc1ccccc1` the value was -30.8%.
As for `COc1cccc(CC(=O)Nc2ccccc2N2CCCC2)c1`, the figure is -5.39%; as for `O=C(Nc1c(C(=O)N2CCOCC2)oc2ccccc12)c1ccccc1Cl`, 0.111%.
With `COc1ccc(C)cc1Nc1n[n+](-c2ccccc2)c(-c2cc([N+](=O)[O-])cc(OC)c2O)s1.[Cl-]`, the “hERG current change (%, negative = inhibition) at 10uM” value is listed as 6.15%.
Turning to `O=C(O)C(=O)O.OC(COCc1ccco1)CN1CCN(c2ccccc2)CC1` (centres unmarked), the “hERG current change (%, negative = inhibition) at 10uM” value is reported as -24.8%.
Turning to `CCCN(CCC)C(=O)/C=C/c1cccc([N+](=O)[O-])c1`, the “hERG current change (%, negative = inhibition) at 10uM” value was -34.5%.
For `N#Cc1c(-c2ccc(Cl)cc2)ccnc1N1CCOCC1`, the “hERG current change (%, negative = inhibition) at 10uM” value is listed as 3.33%.
Regarding `COc1cccc(-c2cccc(NC(=O)C3CCN(Cc4cccc(C)n4)CC3)c2)c1`, the “hERG current change (%, negative = inhibition) at 10uM” value is recorded as -80.1%.
For the compound `O=C(NCCN1CCN(C(=O)c2cccc([N+](=O)[O-])c2)CC1)C(=O)NCc1ccc(Cl)cc1`, the “hERG current change (%, negative = inhibition) at 10uM” value was -50.1%.
As for `Cc1ccc(NC(=O)c2oc3ccc(S(=O)(=O)N4CCOCC4)cc3c2C)c(C)c1`, the figure is 5.03%.
As for `COCCNCC(=O)NC12CC3CC(CC(C3)C1)C2`, the figure is 8.91%; as for `Cc1ccc(S(=O)(=O)N2CCOCC2)cc1C(=O)N(Cc1nnc(-c2ccccc2Cl)o1)C1CC1`, -33.9%; as for `Cc1ccc(S(=O)(=O)N(C)C)cc1NC(=S)NCCc1ccccn1`, 24.2%.
Regarding `C=CCNC(=S)N1CCN(CCN=CC2=C(O)CC(c3ccco3)CC2=O)CC1` (centres unmarked), the “hERG current change (%, negative = inhibition) at 10uM” value is -25.8%.
Turning to `CCc1ccccc1NC(=O)CN(C)S(=O)(=O)c1ccc(-c2ccc(=O)[nH]n2)s1`, the “hERG current change (%, negative = inhibition) at 10uM” value is reported as -74.8%.
With `COc1ccc(/C=N/OCC(=O)NC(c2ccccc2)c2ccccc2)c(OC)c1`, the “hERG current change (%, negative = inhibition) at 10uM” value is listed as -35.1%.
For `CCOC(=O)CC1COCCN1C(=O)c1ccc2oc(Cc3ccccc3)nc2c1` (centres unmarked), the “hERG current change (%, negative = inhibition) at 10uM” value is 1.91%.
In the case of `OC1(c2ccc(Cl)cc2)CCN(Cc2nc(-c3cnccn3)no2)CC1`, the “hERG current change (%, negative = inhibition) at 10uM” value is -1.35%.
For `COc1cccc(CNc2nc3nc(C)cc(C)n3n2)c1` the value was -15.6%; for `Cc1c(C(=O)NCc2ccccn2)sc2nc(-c3ccc(F)cc3)cn12`, -10.2%; for `COc1ccc(N(CC(=O)NCc2cccc(OC)c2)S(=O)(=O)c2c(C)noc2C)cc1`, -41.1%.
`O=C(NCCCN1CCN(c2cccc(Cl)c2)CC1)c1ccc(N2CCCC2=O)cc1`: the “hERG current change (%, negative = inhibition) at 10uM” value is -26.4%.
Regarding `Cc1cc(C)cc(NC(=S)N(C)C)c1`, the “hERG current change (%, negative = inhibition) at 10uM” value was determined as -5.83%.
